Compounds with a hit are over-represented: about 2.4% of the library has one in this group of screens.
D2 antagonist = antagonizes the human D2 dopamine receptor. inhibition, % at 10 µM. hit rate 2% among 340,000. HEK293 TREx D2 cells, calcium flux, dopamine EC80; in the data active = inhibition above about 30%; inactive = below that, where a call was filed; note: 0% is about no effect
Target sequence (P14416 whole entry, looked up): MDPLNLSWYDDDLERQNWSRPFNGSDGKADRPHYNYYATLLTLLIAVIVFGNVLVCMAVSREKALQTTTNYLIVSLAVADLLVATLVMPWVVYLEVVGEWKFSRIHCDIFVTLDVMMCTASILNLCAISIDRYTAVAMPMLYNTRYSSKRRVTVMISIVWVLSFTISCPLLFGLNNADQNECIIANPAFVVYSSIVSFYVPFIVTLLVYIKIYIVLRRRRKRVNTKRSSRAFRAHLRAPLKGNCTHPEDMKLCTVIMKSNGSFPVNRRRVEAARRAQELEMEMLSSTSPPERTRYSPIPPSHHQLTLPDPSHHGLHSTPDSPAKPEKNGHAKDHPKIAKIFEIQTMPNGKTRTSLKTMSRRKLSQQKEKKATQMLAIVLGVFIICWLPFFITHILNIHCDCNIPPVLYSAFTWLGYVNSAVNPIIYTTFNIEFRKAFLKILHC
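HEK293 T-REx D2 cells, tet-induced, calcium dye no-wash. Cpd pintool add, 180 s kinetic, then EC80 DA, 180 s kinetic. Ca flux read.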
D2 PAM-1 = human D2 receptor positive allosteric modulation; AID 624464; hit rate 0.23% among 360,000; DiscoveRx D2 beta-arrestin cells, luminescence, 90 min; 100% = 57 uM dopamine signal; potentiation, % (test concentration not listed); in the data active = potentiation above about 50%; inconclusive = mostly about 30% to 49%
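PathHunter beta-arrestin assay in DiscoveRx D2 cells. Compounds were added with an EC20 of dopamine (50 nM final) for 90 min at 37 deg C. Luminescence was read 1 h after detection reagent, with 57 uM dopamine as the EC100 control.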
D2 ag-1 = activates the human D2 dopamine receptor; P14416; HEK293 T-REx D2 cells, calcium flux agonist mode; activation, % at 2 µM; hit rate 0.53% among 340,000; AID 485358;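 active = activation over 3 SD above normal in the single-dose calcium agonist read, cut at about 30% in these data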; note: 0% is about no effect
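In this primary screen, compounds producing a positive calcium signal within 180 s of addition to tetracycline-induced, force-coupled HEK293 Trex D2 cells are flagged; cells are dye-loaded with a no-wash calcium kit beforehand.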
D2 ag-2 = agonists of human D2 dopamine receptor (beta-arrestin). DiscoveRx PathHunter D2 beta-arrestin, luminescence, 90 min; 100% = 57 uM dopamine signal. hit rate 0.084% among 360,000. AID 624465. activation, % (test concentration not listed); in the data active = activation above about 40%; inconclusive = between about 15% and that limit
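Agonist mode: compounds alone added to overnight-plated D2 PathHunter cells for 90 min at 37 C, with 57 uM final dopamine (EC100) defining full response. Beta-arrestin recruitment detected by chemiluminescent reagent, read after 1 h at ambient temperature.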
D2 PAM-2 = positively modulates the human D2 dopamine receptor allosterically | P14416 | hit rate 0.34% among 340,000 | potentiation, % at 10 µM | HEK293 T-REx D2, calcium flux, EC20 dopamine potentiation;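 active = potentiation over 3 SD above the plate norm, cut at about 30% in these data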; note: 0% is about no effect
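Tetracycline-induced Hek293 Trex D2 cells, force-coupled to calcium, loaded with no-wash calcium dye. Compound added with 180 s kinetic read for agonism, then EC20 dopamine and a further 180 s read for potentiation.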
D3 ag = D3 receptor agonism confirmed, beta-arrestin readout; DiscoveRx D3 beta-arrestin cells, luminescence, 90 min; hit rate 4% among 2,300; Potency, µM (top dose mostly 76.9 µM), inactives show at the highest dose activation, most hits filed as activators; shares compounds with D2 ag-1;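 note: potency is the fitted concentration of half-maximal effect; 100% = dopamine control response; nearly all actives have a fitted effect of over 70% in size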
D2 ag-3 = D2 receptor agonism, beta-arrestin counterscreen; shares compounds with D2 ag-1; DiscoveRx PathHunter D2 beta-arrestin, luminescence, 90 min; response scale: percent relative to full dopamine signal; Potency, µM (titrated, usually from 76.9 µM), inactives show at the top dose activation, hits mostly activators; hit rate 5.9% among 2,300; AID 720507; note: potency is the fitted concentration of half-maximal effect; % of control where 0% means no effect; nearly all actives have a fitted effect of over 70% in size
Starred values were filed as active, the others as inactive. Unless noted, calls come from the whole dose curve; as a rule, active = well fitted activation curve with a large enough effect; inconclusive = small, poorly fitted or top-dose-only effect; inactive = flat fitted curve, though single readings scatter.

N#C/C(=C\c1ccc(-c2cc(Cl)ccc2Cl)o1)C(=O)Nc1ccccc1C(=O)O was read as D2 ag-1 0 and D2 PAM-2 -4.
Screening COc1ccc(NS(=O)(=O)c2cccc(C(=O)NNC(=O)c3ccc(C)o3)c2)cc1 returned D2 antagonist -5, D2 PAM-1 -3, D2 ag-1 0, D2 ag-2 -2, D2 PAM-2 -11, D3 ag 2% and D2 ag-3 2%.
Screening CCCCOc1ccc(CNC(=O)c2cc3n(n2)CCCN(Cc2ccc(C)cc2)C3=O)cc1 returned D2 ag-1 2 and D2 PAM-2 4.
`O=C(NCCCN1CCN(c2cccc(Cl)c2)CC1)c1cccc(N2CCCC2=O)c1` gave D2 antagonist 13, D2 PAM-1 -42, D2 ag-1 48*, D2 ag-2 2, D2 PAM-2 -24, D3 ag -4% and D2 ag-3 7%.
For CSc1nc2ccc(NC(=O)c3ccc(=O)n(C)n3)cc2s1 the results were D2 antagonist 20, D2 PAM-1 -9, D2 ag-1 17, D2 ag-2 1, D2 PAM-2 -14, D3 ag 22% and D2 ag-3 12%.
For COc1ccc(N2CCN(C(=O)CCCNC(=O)Cn3cnc4sc(C)c(C)c4c3=O)CC2)cc1 the results were D2 antagonist -4, D2 PAM-1 -8, D2 ag-1 44*, D2 ag-2 -4, D2 PAM-2 -22, D3 ag -1% and D2 ag-3 6%.
For COc1ccc(C2C(=O)N(C3CCC(C)CC3)CC(=O)N2CCC2=CCCCC2)cc1OC (stereo unspecified) the results were D2 ag-1 1 and D2 PAM-2 6.
`O=C(Nc1ccc(NC(=O)c2ccc([N+](=O)[O-])cc2[N+](=O)[O-])cc1)c1ccco1` gave D2 antagonist 0, D2 PAM-1 inconclusive, D2 ag-1 47*, D2 ag-2 -1, D2 PAM-2 -13, D3 ag inconclusive and D2 ag-3 13%.
Screening CCc1noc(C)c1C(=O)NNC(=O)COc1ccccc1C returned D2 antagonist 24, D2 PAM-1 -1, D2 ag-1 1, D2 ag-2 -2, D2 PAM-2 -6, D3 ag -6% and D2 ag-3 -5%.
For CCC(Sc1nnc(C)n2c1cc1occc12)C(=O)Nc1ccccc1OC (stereo unspecified) the results were D2 ag-1 -1 and D2 PAM-2 0.
For COc1ccc(Nc2nc(N)c3cc(OC)c(OC)cc3n2)cc1 the results were D2 ag-1 0.
Screening N#Cc1ccccc1OCc1nnc(-c2ccccc2Br)o1 returned D2 antagonist 12, D2 PAM-1 -1, D2 ag-1 0, D2 ag-2 2 and D2 PAM-2 -5.
`CN1CCc2c(sc(NC(=O)c3ccc([N+](=O)[O-])o3)c2C(N)=O)C1` gave D2 antagonist 29, D2 PAM-1 -12, D2 ag-1 75*, D2 ag-2 1, D2 PAM-2 -19, D3 ag -20% and D2 ag-3 2%.
For COc1ccc(/C=C2\OC(=S)N(C)C2=O)cc1 the results were D2 antagonist -6, D2 PAM-1 -2, D2 ag-1 -1, D2 ag-2 -1 and D2 PAM-2 -8.
Screening COc1cc(CN2CCN(c3ccccc3F)CC2)cc(OC)c1O returned D2 antagonist 70*, D2 PAM-1 -1, D2 ag-1 60*, D2 ag-2 inconclusive, D2 PAM-2 -18, D3 ag inconclusive and D2 ag-3 inconclusive.
`O=C(Nc1ccnn1C1CCN(CCCc2ccccc2)CC1)c1ccccc1Cl` gave D2 antagonist 88*, D2 PAM-1 13, D2 ag-1 80*, D2 ag-2 inconclusive, D2 PAM-2 -35, D3 ag 10% and D2 ag-3 inconclusive.
`Cc1ccc(C)c(N2CCN(S(=O)(=O)c3ccc(C(=O)N(C)C)s3)CC2)c1` gave D2 ag-1 1.
For Cc1ccc(NC(=S)Nc2ccc3[nH]c(=O)[nH]c3c2)cc1C the results were D2 antagonist -4, D2 PAM-1 -15, D2 ag-1 0, D2 ag-2 -8 and D2 PAM-2 11.
Screening COc1ccccc1CN1CCN(C(=O)c2ccco2)CC1 returned D2 antagonist 85*, D2 PAM-1 53*, D2 ag-1 80*, D2 ag-2 67*, D2 PAM-2 -16, D3 ag inconclusive and D2 ag-3 10µM*.
Screening COC(=O)C1CCN(C(=O)CSc2nc3ccc(OC)cc3[nH]2)CC1 returned D2 antagonist 2, D2 PAM-1 -19, D2 ag-1 2, D2 ag-2 -1 and D2 PAM-2 11.
Screening Cc1cccc(C)c1NC(=O)C[n+]1cc(-c2ccccc2)n2c1CCC2 returned D2 antagonist 28, D2 PAM-1 0, D2 ag-1 75*, D2 ag-2 7, D2 PAM-2 -25, D3 ag -10% and D2 ag-3 12%.
CCOC(=O)c1[nH]c(C)c(CCC(=O)N2CCN(c3cc(C)ccc3C)CC2)c1C was read as D2 ag-1 1 and D2 PAM-2 0.
CCCNc1nc2c(c(=O)[nH]c(=O)n2C)n1CCC(C)C was read as D2 antagonist -2, D2 PAM-1 3, D2 ag-1 -1, D2 ag-2 -4 and D2 PAM-2 16.
For CCOC(=O)c1sc2ccccc2c1S(=O)(=O)N1CCN(c2cccc(C)c2)C(C)C1 (stereo unspecified) the results were D2 ag-1 1 and D2 PAM-2 -8.

Compound activity as filed in PubChem.
